# Measured values published in PMC11006913.
# Key:
# Assay in all cases: PBM; 200 nM protein, PBS
# Settings in all cases: dsDNA, one strand shown
# [1] = biological target: ALX1 (Homo sapiens, UniProt Q15699 118-204, L144V)
# [2] = biological target: ALX1 (Homo sapiens, UniProt Q15699 118-204, L144R)
# [3] = biological target: ALX1 (Homo sapiens, UniProt Q15699 118-204)
# Sequence of ALX1 (Homo sapiens, UniProt Q15699 118-204) (Q15699 118-204): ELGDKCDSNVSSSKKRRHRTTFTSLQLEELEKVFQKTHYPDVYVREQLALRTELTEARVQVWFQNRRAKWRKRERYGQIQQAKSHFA
# Sequence of ALX1 (Homo sapiens, UniProt Q15699 118-204, L144V) (Q15699 118-204 L144V): as the sequence (Q15699 118-204) above, with L27V counted along it
# Sequence of ALX1 (Homo sapiens, UniProt Q15699 118-204, L144R) (Q15699 118-204 L144R): as the sequence (Q15699 118-204) above, with L27R counted along it
Sequence,binding signal [1],binding signal [2],binding signal [3]
GTTATACA,"8.24 upbm affinity estimate (log intensity, higher = more binding, comparable within an allelic series)","8.23 upbm affinity estimate (log intensity, higher = more binding, comparable within an allelic series)","8.43 upbm affinity estimate (log intensity, higher = more binding, comparable within an allelic series)"
CACTATTA,"9.26 upbm affinity estimate (log intensity, higher = more binding, comparable within an allelic series)","9.02 upbm affinity estimate (log intensity, higher = more binding, comparable within an allelic series)","9.61 upbm affinity estimate (log intensity, higher = more binding, comparable within an allelic series)"
AATTGGTC,"9.84 upbm affinity estimate (log intensity, higher = more binding, comparable within an allelic series)","9.58 upbm affinity estimate (log intensity, higher = more binding, comparable within an allelic series)","10.2 upbm affinity estimate (log intensity, higher = more binding, comparable within an allelic series)"
AATGAATG,"9.18 upbm affinity estimate (log intensity, higher = more binding, comparable within an allelic series)","9 upbm affinity estimate (log intensity, higher = more binding, comparable within an allelic series)","9.33 upbm affinity estimate (log intensity, higher = more binding, comparable within an allelic series)"
AGCTACGA,"6.35 upbm affinity estimate (log intensity, higher = more binding, comparable within an allelic series)","6.56 upbm affinity estimate (log intensity, higher = more binding, comparable within an allelic series)","6.35 upbm affinity estimate (log intensity, higher = more binding, comparable within an allelic series)"
CCCCCCCC,"6.17 upbm affinity estimate (log intensity, higher = more binding, comparable within an allelic series)","6 upbm affinity estimate (log intensity, higher = more binding, comparable within an allelic series)","6.16 upbm affinity estimate (log intensity, higher = more binding, comparable within an allelic series)"
CTGAATTC,"7.73 upbm affinity estimate (log intensity, higher = more binding, comparable within an allelic series)","7.6 upbm affinity estimate (log intensity, higher = more binding, comparable within an allelic series)","7.82 upbm affinity estimate (log intensity, higher = more binding, comparable within an allelic series)"
CAATATTC,"8.3 upbm affinity estimate (log intensity, higher = more binding, comparable within an allelic series)","8.42 upbm affinity estimate (log intensity, higher = more binding, comparable within an allelic series)","8.48 upbm affinity estimate (log intensity, higher = more binding, comparable within an allelic series)"
ACCCGCTC,"6.49 upbm affinity estimate (log intensity, higher = more binding, comparable within an allelic series)","6.49 upbm affinity estimate (log intensity, higher = more binding, comparable within an allelic series)","6.43 upbm affinity estimate (log intensity, higher = more binding, comparable within an allelic series)"
CAACGGAG,"6.43 upbm affinity estimate (log intensity, higher = more binding, comparable within an allelic series)","6.49 upbm affinity estimate (log intensity, higher = more binding, comparable within an allelic series)","6.47 upbm affinity estimate (log intensity, higher = more binding, comparable within an allelic series)"
CACAGAGC,"6.53 upbm affinity estimate (log intensity, higher = more binding, comparable within an allelic series)","6.53 upbm affinity estimate (log intensity, higher = more binding, comparable within an allelic series)","6.59 upbm affinity estimate (log intensity, higher = more binding, comparable within an allelic series)"
AATGAACC,"8.42 upbm affinity estimate (log intensity, higher = more binding, comparable within an allelic series)","8.46 upbm affinity estimate (log intensity, higher = more binding, comparable within an allelic series)","8.7 upbm affinity estimate (log intensity, higher = more binding, comparable within an allelic series)"
CGGCCGAG,"6.33 upbm affinity estimate (log intensity, higher = more binding, comparable within an allelic series)","6.51 upbm affinity estimate (log intensity, higher = more binding, comparable within an allelic series)","6.15 upbm affinity estimate (log intensity, higher = more binding, comparable within an allelic series)"
AGCAATAT,"8.17 upbm affinity estimate (log intensity, higher = more binding, comparable within an allelic series)","8.11 upbm affinity estimate (log intensity, higher = more binding, comparable within an allelic series)","8.09 upbm affinity estimate (log intensity, higher = more binding, comparable within an allelic series)"
TAGGATAA,"8.45 upbm affinity estimate (log intensity, higher = more binding, comparable within an allelic series)","8.36 upbm affinity estimate (log intensity, higher = more binding, comparable within an allelic series)","8.67 upbm affinity estimate (log intensity, higher = more binding, comparable within an allelic series)"
CGACTGCC,"6.48 upbm affinity estimate (log intensity, higher = more binding, comparable within an allelic series)","6.43 upbm affinity estimate (log intensity, higher = more binding, comparable within an allelic series)","6.37 upbm affinity estimate (log intensity, higher = more binding, comparable within an allelic series)"
ACTTTAAA,"8.62 upbm affinity estimate (log intensity, higher = more binding, comparable within an allelic series)","8.74 upbm affinity estimate (log intensity, higher = more binding, comparable within an allelic series)","8.8 upbm affinity estimate (log intensity, higher = more binding, comparable within an allelic series)"
CTCCTAGC,"6.62 upbm affinity estimate (log intensity, higher = more binding, comparable within an allelic series)","6.57 upbm affinity estimate (log intensity, higher = more binding, comparable within an allelic series)","6.52 upbm affinity estimate (log intensity, higher = more binding, comparable within an allelic series)"
AAGACAAT,"8.75 upbm affinity estimate (log intensity, higher = more binding, comparable within an allelic series)","8.63 upbm affinity estimate (log intensity, higher = more binding, comparable within an allelic series)","8.96 upbm affinity estimate (log intensity, higher = more binding, comparable within an allelic series)"
AGATCATC,"7.78 upbm affinity estimate (log intensity, higher = more binding, comparable within an allelic series)","7.76 upbm affinity estimate (log intensity, higher = more binding, comparable within an allelic series)","7.9 upbm affinity estimate (log intensity, higher = more binding, comparable within an allelic series)"
CCGAGAGC,"6.61 upbm affinity estimate (log intensity, higher = more binding, comparable within an allelic series)","6.63 upbm affinity estimate (log intensity, higher = more binding, comparable within an allelic series)","6.63 upbm affinity estimate (log intensity, higher = more binding, comparable within an allelic series)"
CCGTATTA,"8.94 upbm affinity estimate (log intensity, higher = more binding, comparable within an allelic series)","8.73 upbm affinity estimate (log intensity, higher = more binding, comparable within an allelic series)","9.27 upbm affinity estimate (log intensity, higher = more binding, comparable within an allelic series)"
ATAACTCC,"8.41 upbm affinity estimate (log intensity, higher = more binding, comparable within an allelic series)","8.38 upbm affinity estimate (log intensity, higher = more binding, comparable within an allelic series)","8.38 upbm affinity estimate (log intensity, higher = more binding, comparable within an allelic series)"
GCACCAGC,"6.41 upbm affinity estimate (log intensity, higher = more binding, comparable within an allelic series)","6.46 upbm affinity estimate (log intensity, higher = more binding, comparable within an allelic series)","6.19 upbm affinity estimate (log intensity, higher = more binding, comparable within an allelic series)"
GCTGGCAC,"6.46 upbm affinity estimate (log intensity, higher = more binding, comparable within an allelic series)","6.45 upbm affinity estimate (log intensity, higher = more binding, comparable within an allelic series)","6.58 upbm affinity estimate (log intensity, higher = more binding, comparable within an allelic series)"
CATTAAAG,"9.86 upbm affinity estimate (log intensity, higher = more binding, comparable within an allelic series)","9.67 upbm affinity estimate (log intensity, higher = more binding, comparable within an allelic series)","10.1 upbm affinity estimate (log intensity, higher = more binding, comparable within an allelic series)"
CCGACGCG,"6.16 upbm affinity estimate (log intensity, higher = more binding, comparable within an allelic series)","6.27 upbm affinity estimate (log intensity, higher = more binding, comparable within an allelic series)","6.71 upbm affinity estimate (log intensity, higher = more binding, comparable within an allelic series)"
ACCCGCGT,"6.47 upbm affinity estimate (log intensity, higher = more binding, comparable within an allelic series)","6.51 upbm affinity estimate (log intensity, higher = more binding, comparable within an allelic series)","6.45 upbm affinity estimate (log intensity, higher = more binding, comparable within an allelic series)"
